The source of these data is PubChem BioAssay (NCI).

Test in all cases: NCI-60 one-dose screen, 48 h (100 = growth as untreated, 0 = no growth, -100 = all killed)
For test [1], the system named is HCT-15 colon. To be noted: 10 µM unless noted.
The subject of test [2] is HT29 colon. To be noted: 10 µM unless noted.
In test [3] the test system is SNB-75 CNS. As to conditions: 10 µM unless noted.
Test [4] concerns SNB-19 CNS. As to conditions: 10 µM unless noted.
Test [5] relates to U251 CNS. As to conditions: 10 µM unless noted.
In test [6] the test system is PC-3 prostate. As to conditions: 10 µM unless noted.
Test [7] relates to SK-MEL-5 melanoma. To be noted: 10 µM unless noted.
Test [8] has as its system UACC-62 melanoma. As to conditions: 10 µM unless noted.
The subject of test [9] is LOX IMVI melanoma. To be noted: 10 µM unless noted.
The test system of test [10] is SK-MEL-28 melanoma. As to conditions: 10 µM unless noted.
Test [11] relates to SK-MEL-2 melanoma. As to conditions: 10 µM unless noted.
In test [12] the test system is EKVX NSCLC. To be noted: 10 µM.
The subject of test [13] is SN12C renal. To be noted: 10 µM unless noted.
The test system of test [14] is UO-31 renal. To be noted: 10 µM unless noted.
The test system of test [15] is TK-10 renal. To be noted: 10 µM unless noted.
Test [16] concerns ACHN renal. To be noted: 10 µM unless noted.
Test [17] has as its system CAKI-1 renal. As to conditions: 10 µM unless noted.
The test system of test [18] is A498 renal. To be noted: 10 µM unless noted.
Test [19] relates to CCRF-CEM leukemia. To be noted: 10 µM.
The subject of test [20] is MOLT-4 leukemia. To be noted: 10 µM unless noted.

The structures appear in SMILES notation. Compounds without any hit were thinned out: in the full panel of roughly 83,000, 20% have a hit.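 Percent growth is the endpoint: 0 to 100 indicates growth inhibition (40 means 60% inhibition), 0 means no net growth, and negative values indicate cell death.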 A number with no mark means an inactive call. The source made the active and inactive calls. The calls were made as follows: active = growth percent below 10; inactive = the rest.

Consider `Clc1ccc(N/N=C(/c2ccccc2)c2ccccn2)nc1`, for which the growth in test [1] is 16.2%; in test [2], 36.1%; in [3], 43.4%; in test [4], 60.1%; in test [5], 42.1%; in [6], 35.5%. In addition, the growth in test [7] is 25.3%; in test [8], 32.5%; in test [9], 21.5%; in [10], 51.9%; in [11] it was 63.5%; in [12] it was 18.5%. Moreover, the growth was 47.3% in [13]; 28.3% in [14]; 37.3% in test [15]; 24.1% in [16]; 36.2% in [17]; 52.7% in [18]. The growth is 14.2% in [19] and 6.84% (active) in [20].

For `Cc1nc2c(nnn2-c2ccccc2)c2nc(-c3ccccc3)oc(=O)c12`, the growth in [1] was 101%; in test [2], 113%; in test [3] it was 99.1%; in [4] it was 104%; in test [5], 110%; in test [6] it was 105%. Further, the growth in [7] was 104%; in test [8], 97.2%; in [9], 98.3%; in test [10], 104%; in test [11], 108%; in [12], 99.3%. Moreover, the growth was 103% in test [13]; 86.5% in test [14]; 104% in test [15]; 105% in [16]; 93.8% in [17]; 98.6% in test [18]. The growth is 111% in test [19] and 112% in [20].

In the case of `O=C(Nc1cccc(Cn2c(=O)[nH]c3ccc(Oc4ncccn4)cc3c2=O)c1)c1ccc(Cl)cc1`, the growth in [1] is 59%; in test [2], 40.3%; in [3], 50.9%; in test [4], 58.5%; in test [5], 63%; in test [6], 46.2%. The growth is 12.6% in [7]; 53.9% in [8]; 66.5% in test [9]; 69.3% in [10]; 59.5% in [11]; 52.3% in [12]. The growth in [13] was 63.5%; in [14], 47.7%; in test [15], 58.5%; in [16], 40.3%; in [17] it was 60.9%; in [18] it was 53.4%. Besides, the growth in test [19] was 47%; in [20] it was 22.5%.

Turning to `COc1ccccc1C(=O)Nc1cccc(-c2cc(=O)c3c(OC)c(OC)c(OC)cc3o2)c1`, the growth in test [1] was 41.5%; in test [2], 24.6%; in test [3], 83.2%; in test [4] it was 36.2%; in test [5] it was 39%; in test [6], 30%. Further, the growth in test [7] was 25%; in [8] it was 43.1%; in test [9], 35.4%; in test [10], 56%; in test [11] it was 31.1%; in test [12] it was 61.7%. The growth in test [13] is 41%; in test [14], 15.3%; in [15] it was 53.4%; in test [16], 43%; in test [17] it was 65.1%; in test [18], 44.9%. Moreover, the growth in test [19] is 16%; in test [20] it was 28.8%.

For the compound `Cc1nn(-c2ccccc2)c(N)c1N=C1NC(=O)/C(=C/c2ccc(Cl)cc2)S1`, the growth was 80.6% in test [1]; 106% in test [2]; 58.9% in test [3]; 83.6% in test [4]; 79.1% in test [5]; 76.8% in [6]. Also, the growth is 92.1% in test [7]; 77.3% in [8]; 89.7% in [9]; 92.3% in test [10]; 100% in test [11]; 90.8% in test [12]. Besides, the growth in test [13] is 85.8%; in test [14], 73%; in test [15] it was 104%; in test [16] it was 87.3%; in [17], 66.8%; in test [18], 68.6%. The growth was 68.2% in test [19] and 87.9% in test [20].

Turning to `CC(C)(C)OC(=O)N1C/C(=C\c2ccccc2)C(=O)/C(=C/c2ccccc2)C1`, the growth in test [1] is 96.5%; in test [2], 94.1%; in [3] it was 74.9%; in test [4] it was 91.2%; in test [5] it was 90.5%; in test [6], 81%. The growth in test [7] was 108%; in test [8], 84%; in test [9] it was 95.1%; in test [10], 107%; in [11], 94.2%; in test [12], 97.7%. Moreover, the growth in [13] is 93.5%; in test [14], 71.9%; in test [15] it was 102%; in test [16], 106%; in test [17], 84.8%; in test [18] it was 101%. In addition, the growth was 76.4% in test [19] and 71.8% in test [20].

Turning to `Nc1cc(N)c2nc(NCCc3ccc(Cl)c(Cl)c3)cnc2c1`, the growth is 90% in test [1]; 41.7% in test [2]; 57.9% in [3]; 66% in test [4]; 7.5% (active) in test [5]; 43.9% in test [6]. In addition, the growth was 37.2% in test [7]; 33.7% in [8]; 39.7% in test [9]; 104% in test [10]; 54.9% in test [11]; 28.6% in test [12]. In addition, the growth in test [13] is 16.5%; in [14], 55.8%; in test [15], 98.6%; in [16], 62.6%; in test [17], 133%; in test [18], 88.2%. In addition, the growth is -63.3% (active) in test [19] and -69.9% (active) in test [20].
